The sample as a whole holds a higher share of hits than the screen did.
MmCpn inh: inhibitors of Methanococcus maripaludis chaperonin TRiC (MmCpn) | AID 504842 | purified Mm-Cpn ATPase, ADP Transcreener TR-FRET | Potency, µM (titrated, usually from 76.9 µM), for inactives: at the top dose activity, negative = inhibition, most hits filed as inhibitors | 330,000 tested, 0.031% active; note: % is set by controls: 0 for no effect and ±100 for the full control effect; nearly all actives have a fitted effect of over 80% in size
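Eu-cryptate anti-ADP/ADP-d2 competition gives a ratio inversely related to ADP. Enzyme at 25 nM was pre-exposed to compound for 10 min, then given 10 uM ATP for 30 min, 37°C throughout.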
Eya2 phos inh: inhibitors of human Eya2 phosphatase activity | O00167 | recombinant Eya2, OMFP fluorescence dephosphorylation (OMFP is methylfluorescein phosphate) | Potency, µM (doses to about 76.9 µM), inactives show at the top dose activity, negative = inhibition, most hits filed as inhibitors | 330,000 tested, 0.006% active | AID 488837; note: % is set by controls: 0 for no effect and ±100 for the full control effect
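Eya2 protein (added as 0.2 uM solution) was preincubated with compound for 10 min at ambient temperature in 50 mM HEPES pH 7.5, 50 mM NaCl, 5 uM MgCl2, 0.05% BSA, 1 mM DTT. OMFP (added at 50 uM) then reacted 10 min; fluorescence read at 485/525 nm.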
Integrin act MD: integrin-mediated muscular dystrophy alleviation activation. alpha7betagal myoblasts, beta-gal FDG fluorescence, 48 h. Potency, µM (titrated, usually from 38.3 µM), without a hit: top-dose activation, most hits filed as activators. 350,000 tested, 0.064% active. AID 624291;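 note: 100% = response of the positive control SU9516; nearly all actives have a fitted effect of over 60% in size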
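Alpha7betagal+/- myoblasts (passage 13) were plated 16-24 hr, then exposed to compounds (1:260 dilution of DMSO stock) for 48 hours at 37C. After MPER lysis, β-galactosidase reporter activity was read as FDG fluorescence (ex 480/em 540) after 30 minutes.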
p53 reactivation: re-activators of mutant p53; AID 504706; H1299 p53-A138V BP100-luciferase reporter, luminescence, 24 h; 320,000 tested, 0.063% active; Potency, µM (doses to about 92.2 µM), inactives show at the highest dose activity change, positive = activation, actives largely listed as activators; note: % of control where 0% means no effect; nearly all actives have a fitted effect of over 45% in size
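p53-null H1299 cells stably carrying temperature-sensitive p53-A138V and a BP100-luciferase reporter were pinned with compounds (4-point, 1:5 series) and held 24 hrs at 37 deg C. Luminescence was read 10 min after detection reagent.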
USP2a inh: blocks human ubiquitin-specific protease USP2a | O75604 | USP2 core, Ub-CHOP2 coupled fluorogenic reporter, 485/531 | Potency, µM (series often up to 38.3 µM), for inactives: at the top dose activity change, negative = inhibition, usual class: inhibitors | 330,000 tested, 0.01% active | AID 463254;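 note: plate controls were DMSO wells for no effect and full inhibition by NEM control for full effect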
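Deubiquitinase activity read as fluorescence (485/531 nm) after Ub-CHOP2 cleavage activates the enterokinase reporter on its substrate; USP2 core 10nM, Ub-CHOP2 and substrate 25nM each, 30min compound preincubation then 60min RT; data normalized to NEM, curves fitted.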
ClpP mod: qHTS Assay for Activators of ClpP; purified B. subtilis ClpP, FRET peptide cleavage, 20 min; ATP-dependent Clp protease proteolytic subunit (Bacillus subtilis (strain 168)), P80244; 340,000 tested, 1.9% active; Potency, µM (series often up to 57.5 µM), for the others: at the highest dose activity change, negative = active; active = well fitted falling curve with a large enough effect; inconclusive = small, poorly fitted or top-dose-only effect; inactive = no such curve, though single readings can be large or run the other way; note: the source files actives as falling curves though it sought activators and does not explain the sign; nearly all actives have a fitted effect of over 65% in size
Target sequence (P80244 whole entry, looked up): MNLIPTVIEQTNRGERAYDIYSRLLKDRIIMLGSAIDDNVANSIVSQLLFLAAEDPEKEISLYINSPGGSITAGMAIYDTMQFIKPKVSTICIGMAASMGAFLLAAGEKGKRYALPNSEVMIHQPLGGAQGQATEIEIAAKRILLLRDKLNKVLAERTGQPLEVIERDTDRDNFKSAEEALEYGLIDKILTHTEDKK
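Purified B. subtilis ClpP, 10 microg/mL final in Tris/HCl pH8 with KCl, BSA, glycerol and Tween-20, cleaved an Abz/nitrotyrosine-quenched decapeptide. Fluorescence (ex 320, em 430) was read at 0 and 20 min at room temperature. Delta was normalized to 5.8 microM ADEP and DMSO/no-enzyme controls.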
* marks the source's active call; other numbers are inactive results. Unless noted, calls come from the whole dose curve; as a rule, active = well fitted curve in the direction sought with a large enough effect; inconclusive = small, poorly fitted or top-dose-only effect, or another doubt; inactive = no such curve, though single readings can be large; an effect the other way counts as inactive or inconclusive. Potency is the fitted concentration of half-maximal effect.

What do the screens show for `COc1cccc(-c2sc3ccccc3c2-c2ccc(OCCN3CCOCC3)cc2)c1`?
MmCpn inh: inconclusive; Eya2 phos inh: 0%; Integrin act MD: -12%; p53 reactivation: -6%; USP2a inh: -1%; ClpP mod: 32µM*

How did CCCNC(=O)c1c(N)n(Cc2ccco2)c2nc3ccccc3nc12 do in these assays?
MmCpn inh: -3%; Eya2 phos inh: -13%; Integrin act MD: -37%; p53 reactivation: -7%; USP2a inh: -1%; ClpP mod: 28µM*

What do the screens show for `CC1OC(O[C@H]2C[C@@H](O)[C@]3(CO)[C@H]4[C@H](O)C[C@]5(C)[C@@H](C6=CC(=O)OC6)CC[C@]5(O)[C@@H]4CC[C@]3(O)C2)C(O)C(O)C1O` (stereo partly drawn)?
ClpP mod: 1%

What do the screens show for `[Hg+][c]1ccccc1`?
ClpP mod: -3%

What do the screens show for `CC(C)CNC(=O)c1c(N)n(Cc2ccco2)c2nc3ccccc3nc12`?
MmCpn inh: -1%; Eya2 phos inh: 3%; Integrin act MD: -47%; p53 reactivation: -4%; USP2a inh: 2%; ClpP mod: 22µM*

Results for O=C(O)c1ccc[nH]c1=S ?
MmCpn inh: 2%; Eya2 phos inh: inconclusive; Integrin act MD: -13%; p53 reactivation: -1%; USP2a inh: 1%

Results for Nc1c(C(=O)NCc2ccco2)c2nc3ccccc3nc2n1CCN1CCCCC1 ?
MmCpn inh: -1%; Eya2 phos inh: -23%; Integrin act MD: -71%; p53 reactivation: -4%; USP2a inh: -1%; ClpP mod: -20%

What do the screens show for `COCCCNC(=O)c1c(N)n(Cc2ccco2)c2nc3ccccc3nc12`?
MmCpn inh: -4%; Eya2 phos inh: -8%; Integrin act MD: -42%; p53 reactivation: -2%; USP2a inh: -3%; ClpP mod: 4%

How did COCCOC(=O)c1c(N)n(Cc2ccco2)c2nc3ccccc3nc12 do in these assays?
MmCpn inh: -1%; Eya2 phos inh: -18%; Integrin act MD: 10%; p53 reactivation: -1%; USP2a inh: -8%; ClpP mod: 8%

How did Cc1cccc2nc(-c3ccccc3)c(-c3ccc(CN4CCC(n5c(=O)[nH]c6ccccc65)CC4)cc3)nc12 do in these assays?
ClpP mod: 25µM*

How did O=C(CSc1nnc(NC(=O)c2ccccc2[N+](=O)[O-])s1)NCc1ccco1 do in these assays?
MmCpn inh: -8%; Eya2 phos inh: 5%; Integrin act MD: -1%; p53 reactivation: 11%; USP2a inh: 2%; ClpP mod: 1%

What do the screens show for `COc1cc(OC)cc(-c2sc3ccc(OC)cc3c2-c2ccc(OCCN3CCOCC3)cc2)c1`?
MmCpn inh: inconclusive; Eya2 phos inh: -3%; Integrin act MD: 7%; p53 reactivation: -5%; USP2a inh: 2%; ClpP mod: 8.9µM*

What do the screens show for `COc1ccc(Cn2c(N)c(C(=O)NCc3ccco3)c3nc4ccccc4nc32)cc1OC`?
MmCpn inh: -5%; Eya2 phos inh: 3%; Integrin act MD: -61%; p53 reactivation: -21%; USP2a inh: -1%; ClpP mod: 32µM*

What do the screens show for `CC(O)C1C=CC=CC(=O)OC2CC3OC4C5OC5(C)C(O)CC4(COC(=O)C(O)C(C)CCO1)C2(C)C31CO1` (stereo not drawn)?
Integrin act MD: -53%; ClpP mod: 32µM*

What do the screens show for `COC(=O)c1[nH]c2ccc(C)cc2c1NC(=O)Oc1ccccc1`?
MmCpn inh: -2%; Eya2 phos inh: 18%; Integrin act MD: 20%; p53 reactivation: 10%; USP2a inh: 3%; ClpP mod: 35µM*

Bioassay records (PubChem)
